High-throughput results: PubChem BioAssay, National Center for Advancing Translational Sciences (NCATS)
TDP1 cell CPT = DT40-hTDP1 cell growth loss with CPT. actives 12% (n = 420,000). AID 686979. chicken DT40 Tdp1-/-;hTDP1 cells + 20 nM CPT, ATP luminescence, 48 h. Potency, µM (top dose mostly 46.2 µM), for the others: at the highest dose activity change, negative = growth inhibition, most hits filed as inhibitors; further: potency means the concentration at half of the fitted maximal effect; nearly all actives have a fitted effect of over 55% in size
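Chicken DT40 Tdp1-/- cells complemented with human TDP1, 400 cells/well, exposed to compounds plus 20 nM camptothecin for at least 48 h at 37 C; viability read as ATP content by CellTiter-Glo luminescence.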
uPA surface inh = cell surface uPA generation inhibition. cell surface uPA generation assay, qHTS. Potency, µM (titrated, usually from 38.3 µM), for inactives: at the highest dose activity change, negative = inhibition, hits mostly inhibitors. actives 0.31% (n = 330,000). AID 540303; active means well fitted inhibition curve with a large enough effect; inconclusive means small, poorly fitted or top-dose-only effect; inactive means no such curve, though single readings can be large or run the other way; tested in mouse RAW 264.7 cells; further: potency means the concentration at half of the fitted maximal effect; nearly all actives have a fitted effect of over 55% in size
HT1080NT lethal = kills 2HG-producing HT-1080-NT fibrosarcoma cells | HT-1080-NT fibrosarcoma viability, CellTiter-Glo ATP luminescence, 48 h | AID 686970 | Potency, µM (top dose mostly 46.1 µM), for inactives: top-dose activity, negative = less viability, usual class: cytotoxic | actives 1.6% (n = 360,000);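 further: NT is the 2HG producing partner of a matched IDH1 knockdown line; potency means the concentration at half of the fitted maximal effect; 0% = DMSO-treated cells and -100% = media-only wells without cells; nearly all actives have a fitted effect of over 55% in size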
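Luminescent CellTiter-Glo readout after 48 hours of compound exposure at 37 degrees C defined viability of HT-1080-NT cells. Activity was normalized to DMSO wells and cell-free media wells; concentration-response curves were fitted and assigned curve classes.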
TDP1 cell noCPT = qHTS for Inhibitors of human tyrosyl-DNA phosphodiesterase 1 (TDP1): qHTS in cells in absence of CPT. DT40 Tdp1-/- hTDP1 cells, no CPT, ATP luminescence, 48 h. Potency, µM (highest dose often 46.2 µM), for the others: at the top dose activity change, negative = growth inhibition, usual class: inhibitors. actives 15% (n = 420,000). AID 686978, 2013; further: potency means the concentration at half of the fitted maximal effect; nearly all actives have a fitted effect of over 55% in size
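DT40 Tdp1-/-;hTDP1 cells, no CPT (DMSO vehicle only), 400 cells/well; compounds pin-transferred; ≥48 hr, 37 °C; CellTiter-Glo 30 min RT dark, luminescence read.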
HT1080 IDH1KD tx = toxicity to HT-1080 IDH1 knockdown cells (counter line); actives 2% (n = 360,000); Potency, µM (titrated, usually from 46.1 µM), for the others: at the highest dose activity, negative = toxicity, actives largely listed as cytotoxic; HT-1080 IDH1 knockdown viability, ATP luminescence, 48 h;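 further: potency means the concentration at half of the fitted maximal effect; 0% = DMSO wells and -100% = cell-free medium wells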
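Knockdown cells (IDH1KD HT-1080) received compounds 2 h after plating at 750 cells/well and were kept 48 h at 37 °C in 5% FBS RPMI. A CellTiter-Glo luminescence read gave % activity for curve fitting.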
IL1B secr inh = blocks inflammasome-driven IL-1 beta release. THP-1 LPS/ATP IL-1B secretion, AlphaLISA, 16 h; stronger effect = lower value. activity change, % at 57.5 µM. actives 4.7% (n = 360,000). AID 743279; in the data active means activity change below about -50%; inconclusive means mostly about -30% to -49%
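THP-1 cells pretreated 1 hr with compounds (up to 57.5 uM final), then stimulated with LPS (250 ng/mL final) plus ATP (1.25 mM final); secreted IL-1B measured by AlphaLISA after 16 hr, decreased signal indicating inhibition.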
Active calls of the source: *; [ ] = dose if it differs, or a comment. This is a sample that favours compounds with a hit; in the whole collection about 19% have one here. Unless noted, the call rests on the fitted dose curve; in most records, active means well fitted curve in the direction sought with a large enough effect; inconclusive means small, poorly fitted or top-dose-only effect, or another doubt; inactive means no such curve, though single readings can be large; an effect the other way counts as inactive or inconclusive. Unless noted, on the % scale 0 is the no-effect control and ±100 the full control effect.

Screening C(=C\c1ccnc2ccccc12)/c1cccnc1 returned TDP1 cell CPT inconclusive and TDP1 cell noCPT 13µM*.
FC(F)(F)c1ccccc1Cc1c(-c2ccc(Cl)cc2)nc2c3ccccc3ccn12 was read as TDP1 cell CPT inconclusive, HT1080NT lethal 11%, TDP1 cell noCPT 26µM*, HT1080 IDH1KD tx 4% and IL1B secr inh 20.
For CCc1nnc(NC(=O)C2Cc3ccccc3CN2S(=O)(=O)c2cccs2)s1 (stereo not given) the results were TDP1 cell CPT -30%, uPA surface inh 11%, HT1080NT lethal -7%, TDP1 cell noCPT inconclusive, HT1080 IDH1KD tx 0% and IL1B secr inh 1.
For Cc1ccc(N(C)S(=O)(=O)c2cccc(C(=O)NCC(c3cccs3)N3CCOCC3)c2)cc1 (stereo not given) the results were TDP1 cell CPT inconclusive, uPA surface inh 1%, HT1080NT lethal -14%, TDP1 cell noCPT inconclusive, HT1080 IDH1KD tx -18% and IL1B secr inh -4.
For O=C(/C=C/c1ccco1)Nc1ccc(N2CCCC2)cc1 the results were TDP1 cell CPT 0%, uPA surface inh 0%, HT1080NT lethal 13%, TDP1 cell noCPT -10%, HT1080 IDH1KD tx 21% and IL1B secr inh -2.
CCc1ccccc1N(C)C(=O)Nc1cn(CC(C)C)c(=O)c2ccccc12 was read as TDP1 cell CPT 15µM* and TDP1 cell noCPT 23µM*.
CCCNC(=O)c1ccc2c(c1)sc1nc(-c3ccc(C)cc3)cn12 was read as TDP1 cell CPT 5.8µM* and TDP1 cell noCPT 5.8µM*.
`O=C(NCC(c1ccc(Cl)cc1)N1CCCCC1)c1ccccc1` (stereo not given) gave TDP1 cell CPT 13µM* and TDP1 cell noCPT 15µM*.
Screening CCO[C@@H]1OC(C(=O)NCc2ccccc2)=C[C@H](C(C)(C)C)[C@H]1CCCO returned TDP1 cell CPT inconclusive, uPA surface inh 7%, HT1080NT lethal 0%, TDP1 cell noCPT inconclusive, HT1080 IDH1KD tx -5% and IL1B secr inh 1.
Screening COCCCNC(=O)CN(c1cc(OC)ccc1OC)S(=O)(=O)c1ccccc1 returned TDP1 cell CPT 0%, uPA surface inh 6%, HT1080NT lethal 7%, TDP1 cell noCPT -9%, HT1080 IDH1KD tx 16% and IL1B secr inh 7.
For CC(C#N)Sc1nnc(Nc2ccccc2)s1 (stereo not given) the results were TDP1 cell CPT -106%, uPA surface inh 0%, HT1080NT lethal 15%, TDP1 cell noCPT 18µM*, HT1080 IDH1KD tx 16% and IL1B secr inh -3.
Screening Cc1ccc(N2CCN(C(=O)C3CCN(S(=O)(=O)c4ccc5c(c4)oc(=O)n5C)CC3)CC2C)cc1 (stereo not given) returned TDP1 cell CPT 5.8µM* and TDP1 cell noCPT 3.7µM*.
`CCN1CCN(S(=O)(=O)c2ccc(OC)c(NC(=O)c3ccccc3)c2)CC1` gave TDP1 cell CPT -23%, uPA surface inh -17%, HT1080NT lethal -7%, TDP1 cell noCPT -25%, HT1080 IDH1KD tx -8% and IL1B secr inh 0.
CCN(C[C@H]1N[C@@](CC)(C(=O)OC)[C@H]2C(=O)N(Cc3ccccc3)C(=O)[C@@H]12)C(=O)Nc1ccc(C)cc1 was read as TDP1 cell CPT inconclusive, uPA surface inh 8%, HT1080NT lethal -1%, TDP1 cell noCPT inconclusive, HT1080 IDH1KD tx -6% and IL1B secr inh -5.
Screening Cc1nn(C)c(=S)n1-c1ccc(Cl)cc1 returned TDP1 cell CPT -9%, uPA surface inh -2%, HT1080NT lethal 11%, TDP1 cell noCPT -11%, HT1080 IDH1KD tx 2% and IL1B secr inh 2.
Screening Cc1ccccc1CSc1cn(CC(=O)N2CCCCCC2)c2ccccc12 returned TDP1 cell CPT inconclusive and TDP1 cell noCPT 23µM*.
